The structures appear in SMILES notation. Several values for one entry are separate records, joined by “and”; a condition that tells them apart may be missing. Equal values may be shown once. The campaign covered roughly 69,000 compounds. About 2,600 (3.8%) were called active. No stated cut-off is given here; in the data, active means activity change below about -70% (passing the limit was not always enough); inconclusive means no clear call, values can overlap the other calls. What follows is part of a selection rich in actives, with near analogues and random picks from the rest.

The test can be described thus: T. gondii growth inhibition with IFN-gamma, primary screen, cell-based (AID 1259416).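 Further: host cells are HeLa cells infected with Toxoplasma gondii.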 Particulars: Toxoplasma gondii growth in IFN-gamma-treated host cells; hits give low values; concentration not given here.
Take `NC(=O)Cc1csc(NC(=O)c2ccc3nc(C(F)(F)F)[nH]c3c2)n1`: the activity change, negative = inhibition is -8.79% (inactive). With `Cn1c(=O)c(-c2nc(-c3cccs3)no2)c(O)c2ccccc21`, the activity change, negative = inhibition is 67.9% (inactive). Next, `COCCc1noc(CN2CCCC2c2ccccn2)n1` (stereo not given): 8.04% (inactive); `Cc1csc(CCCNc2cc(N(C)C)ncn2)n1`: -14.5% (inactive); `COc1ccc(NC(=O)c2cc3c(s2)CCN3C(=O)C2CC2)cc1`: 23.2% (inactive). Next, `COc1cccc(-n2c(=O)c(C(=O)Nc3ccccc3F)c(O)c3cccnc32)c1`: 40% (inactive).

As for `Cc1cccc(-c2[nH]n3c(=O)cc(C(C)n4cnc5ccccc5c4=O)nc3c2C)c1` (stereo not given), the activity change, negative = inhibition is -29.3% (inactive).

As for `Oc1c(Cl)cc(Cl)c(Cl)c1Cc1c(O)c(Cl)cc(Cl)c1Cl`, the activity change, negative = inhibition is -85.3% (active) and -87.1% (active) and -96% (active). Regarding `COc1ccc(-c2noc(-c3c(O)c4ccccc4n(C)c3=O)n2)cc1F`, the activity change, negative = inhibition is 31.1% (inactive). Next, `C[C@H]1CN([C@@H](C)CO)C(=O)c2cccc(NC(=O)c3ccc(-c4nccs4)cc3)c2O[C@@H]1CN(C)C(=O)Nc1ccc(C(F)(F)F)cc1`: -80.3% (active); `CC(=O)N1CCn2c(-c3cnn(C)c3)cnc2C12CCN(S(=O)(=O)C1CC1)CC2`: 7.11% (inactive). Next, `Cc1cccc(C)c1NC(=O)c1nnn(Cc2nc(-c3ccccc3)oc2C)c1C`: -62.3% (inactive); `CCC(C)N(Cc1ccncc1)C(=O)Cc1nc(C)sc1C` (stereo not given): 46% (inactive); `Cc1cc(-c2cccc(O)c2)nc(-c2ccccc2O)n1`: -20% (inactive). Consider `C[C@@H]1CN([C@H](C)CO)C(=O)c2cc(NC(=O)NC3CCCCC3)ccc2O[C@@H](C)CCCCO[C@H]1CN(C)S(C)(=O)=O`, for which the activity change, negative = inhibition is -35.8% (inactive).

Take `Cn1cc(CN2CCc3ncnc(-c4ccccc4)c3CC2)cn1`: the activity change, negative = inhibition was -8.43% (inactive).

Consider `C#C[C@]1(O)CC[C@H]2[C@@H]3CCC4=CC(=O)CC[C@@H]4[C@H]3CC[C@@]21CC`, for which the activity change, negative = inhibition was -81.4% (active) and -75.5% (active). Next, `Cc1ccccc1C(=O)NCCc1csc(-c2ccc(F)cc2)n1`: -18% (inactive); `CN(C[C@@H]1[C@H](c2ccccc2)[C@@H](CO)N1Cc1ccccn1)S(C)(=O)=O`: 2.44% (inactive); `O=C(CSc1nc2ccc(N3C(=O)c4ccccc4C3=O)cc2s1)N1CCOCC1`: 1.26% (inactive). Next, `Cc1nc(CN2CCCn3nnc(COC(C)C)c3C2)cs1`: 9.42% (inactive); `Cc1ccc(NC(=O)NCC(c2cccnc2)c2c[nH]c3ccccc23)cc1F` (stereo not given): 41.3% (inactive); `COc1c(C)cnc(CN(C)C(=O)c2cnn3cc(C)cnc23)c1C`: -3.21% (inactive).

With `Cc1cc(C)cc(NC(=O)N2CCC3(CC2)Nc2ccccc2-n2cccc23)c1`, the activity change, negative = inhibition is 295% (inactive). Under `CCOC(=O)N1CCC(NCc2ccccc2-n2ccnc2C)CC1` stands 4.98% (inactive). Under `CC(=O)c1cnc2ccc(-c3cc(Cl)c(O)c(Cl)c3)nc2c1NC1CCC(CN(C)C)CC1` (stereo not given) stands -75.6% (active); under `O=C(Sc1cccs1)c1csc(C2COc3ccccc3O2)n1` (stereo not given), -96.7% (active); under `CC(C)Cn1ncc2c1NC(=O)CC2c1csc(-c2ccccc2)n1` (stereo not given), -98.9% (active). Next, `O=C(Cn1c(=O)cc(C(=O)N2CCCCC2)c2ccccc21)NC1CCCC1`: 11.6% (inactive); `O=C(NCCc1csc(-c2ccccc2)n1)c1ccccc1F`: 455% (inactive).

Turning to `O=C1NCCc2[nH]c(-c3ccncc3)cc21`, the activity change, negative = inhibition is -85.6% (active). Next, `C[C@H]1CN([C@@H](C)CO)C(=O)c2ccccc2-c2ccccc2CO[C@H]1CN(C)C(=O)Nc1ccc(-c2ccccc2)cc1`: -62.1% (inactive). `Cn1nc(C(=O)O)c2ccccc2c1=O`: the activity change, negative = inhibition is 58.7% (inactive). Under `Cc1ccsc1C(=O)N1CCCC2(C1)Nc1cccnc1NC2=NC1CCCC1` (stereo not given) stands -22.8% (inactive).

Regarding `C[C@H]1CN([C@@H](C)CO)S(=O)(=O)c2ccc(C#CC3(O)CCCC3)cc2O[C@@H]1CN(C)C(=O)Nc1cccc(F)c1`, the activity change, negative = inhibition was -69.9% (inactive). Under `Cc1cc(C)nc(N2CCN(c3c4c(nc5c(-c6ccccc6)c(C)nn35)CCC4)CC2)n1` stands -75.6% (active); under `Cc1ccc(Nc2nc(-c3nnc(-c4cccc(C)c4)o3)nc3ccccc23)cc1`, 96.2% (inactive); under `COc1ncc(-c2cccc(C(C)N3CCCC3)c2)c(OC)n1` (stereo not given), -10.7% (inactive). Under `COc1cccc(NC(=O)N2CCC3(CC2)CC(=O)c2ccccc2O3)c1` stands -5.86% (inactive); under `C#C[C@]1(O)CC[C@H]2[C@@H]3CCC4=CC(=O)CC[C@@H]4C3CC[C@@]21CC` (stereo not given in full), -83.8% (active). Turning to `COc1cccc2[nH]c(C(=O)N3CCCC(c4cc(CN(C)C)n(C)n4)C3)cc12` (stereo not given), the activity change, negative = inhibition is 5.73% (inactive). Next, `CN1C2CCN(Cc3nccs3)CC2C[C@H]1Cn1cncn1` (stereo not given in full): 4.21% (inactive); `C[C@@H]1CN([C@@H](C)CO)S(=O)(=O)c2ccc(C#Cc3cccc(F)c3)cc2O[C@H]1CN(C)S(=O)(=O)c1cn(C)cn1`: -31.1% (inactive); `COc1cccc(CNC(=O)Nc2ccc(-c3nc(-c4cc(C)ccc4C)co3)cc2)c1`: -13% (inactive). Take `C[C@@H]1CCCCO[C@@H](CN(C)Cc2ccncc2)[C@H](C)CN([C@H](C)CO)C(=O)c2cc(NC(=O)Cc3ccccc3)ccc2O1`: the activity change, negative = inhibition was 318% (inactive).

As to `Cc1nc2cc(C(=O)NC3(c4ccc5c(c4)OCO5)CCCC3)ccc2s1`, the activity change, negative = inhibition is -5.47% (inactive). Next, `CCCC(=O)Nc1ccc2c(c1)OC[C@@H](C)N(CC1CCOCC1)C[C@H](C)[C@H](OC)CN(C)C2=O`: -83.2% (active). Next, `Cc1ccc(C)c(-c2coc(-c3ccc(NC(=O)Cc4cccs4)cc3)n2)c1`: 7.55% (inactive); `CCOc1ccccc1CNC(=O)c1nc(-c2cccc(F)c2)n2c1CCCCC2`: -84.4% (active). Under `CCCc1ccc(N2C(=O)C3CCC(C)CC3C2=O)cc1` (stereo not given) stands 7.51% (inactive). `CCCN1CCN(C(=O)c2nc(-c3cccc(F)c3)n3c2CCCCC3)CC1`: the activity change, negative = inhibition is 3.76% (inactive). For the molecule `Cc1ncc(C(=O)O)c(-c2ccccc2)n1`, the activity change, negative = inhibition is 0.375% (inactive). Under `COc1cccc(NC(=O)Nc2ccc3c(c2)C(=O)N(C)C[C@@H](OC)[C@H](C)CN(CC2CC2)[C@H](C)CO3)c1` stands 63.1% (inactive); under `Cc1ccc(C(=O)N2CC[C@H]3[C@@H]2CCN3c2nncs2)o1`, 17.4% (inactive); under `CC(=O)N1CC(=O)N(c2cnn(C)c2)CC12CCN(C(=O)c1cnc(C)cn1)C2` (stereo not given), 8.89% (inactive). In the case of `CCCCc1c(O)cc(-c2ccccc2)n(Cc2ccccc2)c1=O`, the activity change, negative = inhibition is -76.1% (active). Next, `COC1C2CCC1N(C(=O)COc1ccccc1C)CCO2` (stereo not given): -5.26% (inactive). Next, `COc1cccc(-c2cccc3[nH]ccc23)n1`: 35.3% (inactive); `CC(C)Oc1cccc(-c2csc(C(N)=O)c2)c1`: 65.6% (inactive). Under `Cc1noc(C)c1CN1CC2C[C@H](C(=O)NCCN(C)C)N(C)C2C1` (stereo not given in full) stands -7.4% (inactive); under `Cc1ccc(-c2cc(C(=O)Nc3ccc4c(c3)N(S(C)(=O)=O)CCC4)[nH]n2)cc1`, -78.5% (active).

Regarding `C[C@@H]1CN([C@H](C)CO)C(=O)c2cc(NS(=O)(=O)c3cccs3)ccc2O[C@@H](C)CCCCO[C@@H]1CN(C)C(=O)c1ccncc1`, the activity change, negative = inhibition is 14.1% (inactive). Next, `CCSc1nc(CC(=O)NCc2nnc3n2CCC3)cs1`: -48.7% (inactive); `Cc1ccc(Nc2nc(C(=O)Nc3ccc(Cl)cc3F)nc3ccccc23)cc1`: 4.67% (inactive); `COc1ccc(CN2C(=O)CO[C@H]3CN(C(=O)NC4CC4)C[C@@H]32)cc1`: 15.8% (inactive). Under `CCCNc1ncc(-c2nccn2CC2CCOCC2)cn1` stands 0.573% (inactive); under `Fc1ccc2c(c1)C(c1cccnc1)=NNC(c1cccs1)=N2`, -8.32% (inactive). Next, `O=C(Nc1cccnc1)c1cc2c(s1)-c1ccccc1CC2`: -101% (active); `CN1CCO[C@@H]2CN(C(=O)CC3Cc4ccccc4C3)C[C@@H]2C1`: 112% (inactive); `COCCC(=O)c1cc2c(s1)CCN2c1ccc(C)nn1`: 59.6% (inactive).
